Screening data deposited in PubChem BioAssay by National Center for Advancing Translational Sciences (NCATS).
This is one part of a sample in which hits are shown more often than they occur.
Pf Dd2 inh: blocks in vitro growth of P. falciparum Dd2; P. falciparum Dd2 growth, SYBR Green, 72 h; Potency, µM (doses to about 28.9 µM), inactives show at the highest dose activity, negative = inhibition, hits mostly inhibitors; 120,000 compounds, 4.3% hits; AID 1347417; active = well fitted inhibition curve with a large enough effect;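 also: plate controls were DMSO vehicle for no effect and reference drug for full effect; nearly all actives have a fitted effect of over 65% in size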
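Readout: SYBR Green fluorescence, 485 nm excitation, 535 nm emission, after ~16 h lysis at 37C. Before that, Dd2-infected red cells (2.5% hematocrit) grew 72 h with compound, 29 uM top final concentration.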
Starred values were filed as active, the others as inactive; i = inactive; [ ] = remark or other dose. Potency is read from the fitted curve at half-maximal effect.

SMILES	Pf Dd2 inh
COc1ccccc1CN1CCCC(CN(CCN(C)C)C(=O)c2ccccc2OC)C1 (centres undefined)	i
O=C(O)c1ccc(CN2C[C@H](O)C[C@H]2c2nc(-c3ccncc3)no2)cc1	-2%[44.1 µM]
O=c1c(S(=O)(=O)c2ccccc2)cn(Cc2ccccc2)c2cc(N3CCCC3)c(F)cc12	-5%
Cn1cnc([S+](=O)([O-])NC2CCN(C(=O)N3CC4CC(C3)[C@H]3CCCC(=O)N3C4)CC2)c1 (some centres undefined)	13%
O=C(C1CC(=O)N(c2n[nH]c3ccccc23)C1)N1CCN(CCc2ccncc2)CC1 (centres undefined)	-14%
CCOC(=O)N1CCc2c(sc3c2c(=O)n(-c2ccc(Cl)cc2)c(=O)n3Cc2cccc(OC)c2)C1	-21%
CN1CCN(Cc2cn3c(=O)n(C)cc(-c4cccc(N(C)C)c4)c3n2)CC1	-4%[44.1 µM]
CCN1CCN(c2cc(C)c3cc(NC(=O)/C=C/c4ccc(C)cc4)ccc3n2)CC1	1.1µM*
COCC(=O)N[C@@H]1CN(S(C)(=O)=O)CC[C@@H]1c1nc(C)no1	i[5.79 µM]
COCCN1C(=O)c2[nH]nc(-c3c(C)cc(C)cc3O)c2C1c1cccc(O)c1 (centres undefined)	-8%
CCCCn1cc(S(=O)(=O)c2ccc(F)cc2)c(=O)c2ccccc21	18%
CC(C)c1nc2c(c(-c3ccc(O)cc3)n1)CN(C(=O)c1ccc(C(F)(F)F)cc1)CC2	i
CC1CCN(c2nc3ccc(C(=O)NCc4ccccc4)cc3s2)CC1	-27%
CN1C(=O)CC[C@]2(C(=O)N3CCN(c4ccc(F)cc4)CC3)CCCC[C@@H]12	-3%
COC(=O)[C@@H]1Cc2ncn(Cc3ccccc3)c2CN1S(=O)(=O)Cc1ccccc1	11µM*
COC[C@@H]1CN(C(=O)c2cc[nH]c(=O)c2)C[C@H]1c1ccncc1	i
CS(=O)(=O)CCN1CCN(C(=O)c2cccc(-c3ncc[nH]3)c2)CC1	11%
Cc1noc(C)c1C(C(=O)O)N(C)Cc1nc(-c2ccccn2)no1 (centres undefined)	17%
COc1ccc(CSc2nc3ccncc3n2CC(=O)Nc2cc(C)cc(C)c2)cc1	49%
COc1ccc(-c2cc(N3CCCC(NC(=O)c4cc(C)ccc4C)C3)n[nH]2)cc1 (centres undefined)	-7%
Cc1ccc(C(=O)N2CCC3(CC2)SCC(=O)N3c2ccc(F)cc2)cc1[N+](=O)[O-]	i
Cc1cnc(C(=O)NC2C[C@H]3CC[C@@H](C2)N3C(=O)Nc2cccc(C(F)(F)F)c2)cn1 (some centres undefined)	-9%
Cc1ccc(-n2nc3c(N4CCC(C(=O)NC5CCCCC5)CC4)nnc(C)c3c2C)cc1	10%
CC(=O)NCCC(=O)N1Cc2ccccc2CC2(CCCN2CC2CCNCC2)C1 (centres undefined)	20%
COc1ccc(C(=O)c2cn(Cc3cccc(C)c3)c3cc4c(cc3c2=O)OCCO4)cc1OC	7.9µM*
SMILES	Pf Dd2 inh
COc1ccc(Cl)cc1NC(=O)N1CCC2(CC1)Oc1ccccc1C(=O)N2Cc1ccc(F)cc1	13µM*
O=C(c1cccnc1)N1CCC2(CCCCO2)CC1	-20%
O=C(N[C@@H]1CN(C(=O)c2cc(-c3ccc(F)cc3)n[nH]2)CC[C@@H]1CO)C1CC1	-15%
O=C(c1ccccc1)N1CCC(C(=O)O)(c2ccccc2)CC1	5%
O=C(NCCc1noc(-c2ccccc2)n1)C1CCCCC1	i
CNC(=O)[C@@H]1CN(C(=O)c2cc3cc(OC)ccc3[nH]2)C[C@H]1c1nc(C)no1	-23%
COc1ccc(-c2cc(C(F)(F)F)nc(SCC(=O)NCCc3ccccc3)n2)cc1	-15%
CCN(CC)S(=O)(=O)c1ccc2nc(NC(=O)c3cncc(Br)c3)sc2c1	20%[0.594 µM]
CCCNC(=O)c1ccc2c(c1)N(Cc1cccc(C)c1)C(=O)c1ccccc1S2	-6%
CCc1cc(=O)n(CC(=O)Nc2cc(OC)c(OC)c(OC)c2)c(-c2ccccc2)n1	11µM*
CN(C)c1ccc(CN2CCC(c3nc4ncccc4[nH]3)C2)cc1 (centres undefined)	-7%
CCCc1nc(-c2nc(C3CCOC3)no2)cs1 (centres undefined)	-9%
COc1ccccc1CNC(=O)c1ccc(CN2C(=O)NC3(CCOCC3)C2=O)cc1	-7%
CC(=O)c1ccc(NC(=O)CC2Nc3cc(C)c(C)cc3NC2=O)cc1 (centres undefined)	5µM*
CN1CCN(c2cc(=O)c3ccnc(-c4ccc(F)cc4)c3o2)CC1	i
O=C(NC1CC1)c1nc(-c2ccc(F)cc2)c2cnccn12	11µM*
CCOC(=O)c1c(C)oc2ncnc(N3CCN(c4cccc(Cl)c4)CC3)c12	2%
CCCCNC(=O)N1CCc2c(c3cc(F)ccc3n2C)C1	-16%
O=C(Nc1ccc(F)cc1)c1cccn2cncc12	16µM*
COc1ccc(-n2nc(C3CCCN(C(=O)Cc4cccc(Cl)c4)C3)[nH]c2=O)cc1 (centres undefined)	-23%
O=C(NCCC1CCN(C(=O)Nc2ccccc2F)CC1)c1ccccn1	-6%
